# From PubChem BioAssay AID697 (Columbia University Molecular Screening Center, 2007)
# Among all 96,000 compounds or so, about 100 (0.1%) were called active. Shown is part of a subset that was picked to be rich in actives. Unmarked numbers belong to inactive results.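 The calls were made as follows: active = activation at 2 µM above a set limit, the mean plus 5 SD (cut at about 37% in these data); inactive = the rest.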
# Molecular target: Tyrosine-protein phosphatase non-receptor type 22 (Homo sapiens) (UniProt Q9Y2R2)
# Sequence (Q9Y2R2 whole entry, looked up): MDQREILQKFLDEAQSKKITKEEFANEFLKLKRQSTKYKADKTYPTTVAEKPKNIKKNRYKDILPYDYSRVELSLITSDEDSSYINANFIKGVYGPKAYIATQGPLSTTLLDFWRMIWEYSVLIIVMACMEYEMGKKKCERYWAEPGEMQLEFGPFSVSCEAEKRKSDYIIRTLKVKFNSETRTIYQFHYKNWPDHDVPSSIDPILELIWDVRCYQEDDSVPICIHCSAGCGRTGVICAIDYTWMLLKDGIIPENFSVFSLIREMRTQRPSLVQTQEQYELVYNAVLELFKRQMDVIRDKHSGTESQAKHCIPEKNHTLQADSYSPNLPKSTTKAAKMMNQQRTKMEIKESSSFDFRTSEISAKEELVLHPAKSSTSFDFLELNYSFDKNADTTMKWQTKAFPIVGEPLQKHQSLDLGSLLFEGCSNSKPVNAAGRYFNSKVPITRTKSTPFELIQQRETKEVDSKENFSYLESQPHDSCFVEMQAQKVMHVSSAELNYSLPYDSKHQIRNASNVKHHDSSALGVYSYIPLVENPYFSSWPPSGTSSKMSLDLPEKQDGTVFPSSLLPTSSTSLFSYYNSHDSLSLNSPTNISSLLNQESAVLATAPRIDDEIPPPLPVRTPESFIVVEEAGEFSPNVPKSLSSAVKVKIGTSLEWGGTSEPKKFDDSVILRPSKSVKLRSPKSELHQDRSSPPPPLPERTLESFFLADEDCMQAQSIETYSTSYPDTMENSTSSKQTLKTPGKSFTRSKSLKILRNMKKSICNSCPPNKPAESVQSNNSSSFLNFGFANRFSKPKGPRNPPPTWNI
# Test: LYP phosphatase activators, primary screen, biochemical, DiFMUP fluorescence, 2 µM (AID 697)
# Settings: recombinant LYP, at 2 µM, active compounds read high, 0 = plate median, 100 = signal doubled
row,SMILES,activation
1,O=C(CCCn1c(SCC(=O)c2ccccc2)nc2ccccc2c1=O)NCC1CCCO1 (stereo unspecified),-4.2%
2,CCOC(=O)C(=CNc1cccc(C)n1)C(=O)OCC,6.8%
3,CCn1c(/C=C/c2ccc([N+](=O)[O-])o2)nc2ccccc2c1=O,-10.9%
4,Cc1cc(C)cc(N(CC(=O)N2CC=C(c3ccccc3)CC2)S(=O)(=O)c2c(C)noc2C)c1,-2.1%
5,CC(=O)N/C(=C/c1ccc(Cl)cc1)C(=O)NCCc1c[nH]c2ccccc12,-3%
6,COc1ccc(OC)c(-n2nnnc2SCC(=O)Nc2cc(C)ccc2OC)c1,2.6%
7,O=C(NC1CCCC1)C(c1ccccn1)N(C(=O)c1csnn1)C1CCCC1 (stereo unspecified),-2.6%
8,CCOC(=O)C1=C(c2ccccc2)N=C2SCC(=O)N2C1c1ccc(O)c(OC)c1 (stereo unspecified),6.1%
9,COCCn1c(=S)[nH]c2cc(C(=O)NCCc3ccc(OC)c(OC)c3)ccc2c1=O,-10.7%
10,COc1ccc(NC(=O)CC2COc3ccccc3O2)c(OC)c1 (stereo unspecified),0.8%
11,CSCCC(NS(=O)(=O)c1ccc2c(c1)oc(=O)n2C)C(=O)NC1CCCc2ccccc21 (stereo unspecified),-8.6%
12,Cc1ccc2[nH]c3c(=O)n(Cc4ccccn4)cnc3c2c1,-0.9%
13,O=C(CCNS(=O)(=O)c1ccccc1C(F)(F)F)NCc1ccc2c(c1)OCO2,13.9%
14,CC(C)C(=O)NC(=S)Nc1ccccc1F,-2.4%
15,CC(C)c1cc(C(=O)O)n[nH]1,1.7%
16,Cc1cccc(NC(=O)c2ccc(OCC(=O)NCc3ccccc3)cc2)c1C,6%
17,Cc1nn(Cc2ccc(F)cc2)c(C)c1NC(=O)c1noc2c1CCc1ccccc1-2,7.1%
18,CCCCCc1ccc(-c2ccc(C(=O)O)cc2)nc1,-8.9%
19,Cc1nn(Cc2ccccc2)c2c1C(c1ccccc1)C(C#N)=C(N)O2 (stereo unspecified),-7.2%
20,COC(=O)C1=C(C(=O)OC)C2(OC1c1ccc(Br)cc1)C(=O)c1ccccc1C2=O (stereo unspecified),-2.6%
21,Cc1ccccc1NC(=O)c1cc(S(=O)(=O)N2CCOCC2)cs1,38% (active)
22,CCN(CC)CCn1c2ccc(Cl)cc2c2nc(C)sc21,-0.1%
23,NC(=O)C1(N2CCCCC2)CCN(C2CC(=O)N(Cc3ccc(N4CCCC4=O)cc3)C2=O)CC1 (stereo unspecified),-5.5%
24,Cc1ccc(C(=O)Nc2ccccc2C(=O)NC2CCCCC2)cc1S(=O)(=O)N1CCOCC1,-0.7%

row,SMILES,activation
1,CC(=O)c1cc2c(cc1NC(=O)CN1CCCCCC1)OCO2,-5.9%
2,Cc1ccccc1OCc1nnc(SCC(=O)N2c3ccccc3Sc3ccc(Cl)cc32)o1,4.7%
3,CCC(C)NC(=O)c1cc(Cl)ccc1OC (stereo unspecified),7%
4,CCOc1ccc(NC(=O)C2CC(=O)N=C(N)S2)cc1 (stereo unspecified),-0.7%
5,Cc1ccc(S(=O)(=O)N2CCC(C(=O)NCC3CCCO3)CC2)cc1 (stereo unspecified),0.4%
6,C=CCNC(=O)c1cc2nc(C3CC3)cc(C(F)F)n2n1,-5.5%
7,CCOc1ccccc1C(=O)NC1CC2CCCC(C1)N2Cc1ccccc1 (stereo unspecified),-12.3%
8,Cc1cc(C)n2nc(C(=O)NC(C)(C)C)nc2n1,3.4%
9,COc1cccc(N(CC(=O)NCCSc2ccccn2)S(C)(=O)=O)c1,-4.5%
10,O=C(Cc1c(O)c2ccccc2[nH]c1=O)NCc1ccccc1,3.6%
11,Cc1ccc(-n2c(=O)c(C#N)cc3c(=O)n4ccccc4nc32)cc1C,5.7%
12,CC(C)CNC(=O)CC(c1ccccc1)c1c(O)ccc2ccccc12 (stereo unspecified),-3.2%
13,CCn1c(C)nc2c1C(=O)c1ccccc1C2=O,-0.9%
14,CC(C)C(=O)Nc1nnc(Sc2ccc(N(C)C)cc2)s1,-2.7%
15,O=C(c1ccccc1)c1cc(-c2ccccn2)c(N2CCOCC2)s1,6.1%
16,CCC(C)NC(=O)c1ccccc1NC(=O)c1ccccc1N(C)S(C)(=O)=O (stereo unspecified),0.7%
17,COC(=O)C1(O)CC(C(C)C)=NN1C(=O)c1ccc(Cl)cc1 (stereo unspecified),-5.9%
18,COc1cc2c(cc1OC)C(C(C)C)=NC(C)(C)C2,12.3%
19,CCCCNC(=O)c1onc(CSc2cccc(OC)c2)c1C(=O)O,4.5%
20,O=C(CCN1C(=O)c2ccccc2C1=O)Nc1cccc(F)c1,7.2%
21,CCSc1nnc(-c2cc3c(s2)-c2ccccc2CC3)o1,-3.7%
22,CC1(C)CCc2nc(SCc3ccccc3)c(C#N)cc2C1,7.1%
23,N/C(=N\OC(=O)c1cc(-c2ccccc2)nc2ccccc12)c1ccncc1,-7.1%
24,Cc1ccn(C(CC(=O)c2ccc(Br)cc2)C(=O)O)n1 (stereo unspecified),-7.9%

row,SMILES,activation
1,CC(=O)C1=C(C)NC(C)=C(C(C)=O)C1c1cn(-c2ccccc2)nc1-c1cccs1,-3.9%
2,O=C(Nc1cc2ccccc2oc1=O)C1CCCCC1,-7.9%
3,CC(C)(CCl)C(=O)Nc1ccc(Sc2ccc(F)cc2)cc1,1.3%
4,CCN(CC)CCNC(=O)CCCCCn1c(=O)[nH]c2cc(C(=O)OC)ccc2c1=O,6.8%
5,Cc1ccccc1-n1c(C)cc(/C=C2\NC(=O)NC2=O)c1C,12.1%
6,CCCCCOC(=O)c1ccc(N2C(=O)C3C4C=CC(C4)C3C2=O)cc1 (stereo unspecified),12.4%
7,O=C(Nc1ccc(Br)cc1)C1CCC(=O)N1Cc1ccccc1Cl (stereo unspecified),-2.1%
8,Cc1cc(C)c2c(-n3cccc3)c(C(=O)NNS(=O)(=O)c3ccc(F)cc3)sc2n1,-0.7%
9,Clc1ccc(-n2nnnc2-c2cnc(-c3ccccn3)nc2-c2cccs2)cc1,3.1%
10,CCN(CC)CCNc1ccc(Cl)cc1[N+](=O)[O-],14%
11,Cc1nc(NC2=NC(C(=O)Nc3ccc(Cl)cc3)CC(=O)N2)nc2ccccc12 (stereo unspecified),-2.8%
12,CC(C)C(=O)NC(NC(=S)NC1CCS(=O)(=O)C1)C(Cl)(Cl)Cl (stereo unspecified),-11.6%
13,Cc1noc(NS(=O)(=O)c2ccc(N/C=C/C(=O)c3ccccc3)cc2)c1C,1.5%
14,COc1ccc(N(CC(=O)NC2CCCCC2)C(=O)CNC(=O)c2ccco2)c(OC)c1,9.4%
15,O=C(/C=C/c1ccc(Cl)cc1Cl)c1cccnc1,2.2%
16,COC(=O)/C=C/C(=O)NCc1ccco1,-5.4%
17,Cc1ccc(-c2nn(-c3ccccc3)cc2/C=N/NC(=O)c2ccc3c(c2)OCO3)cc1,-4.4%
18,O=C(NC1CC1)c1ccc2c(c1)NC(=O)c1ccccc1S2,3.4%
19,O=C(Oc1ccccc1C(=S)N1CCCCC1)c1cc([N+](=O)[O-])cc([N+](=O)[O-])c1,-4.4%
20,CCOC(=O)N1CCC(N(CCOC)C(=O)Nc2ccc(C)c(C)c2)CC1,-11.9%
21,CC1=CC(C)(C)NC(=S)N1c1ccccc1,-7.5%
22,CN(C)C(CNC(=O)CCCOc1ccccc1)c1ccco1 (stereo unspecified),-1%
23,COc1ccc2c(c1)cc1n2CCN=C1NN,0.1%
24,N#Cc1ccc(Oc2cc(C(F)(F)F)nc(-c3ccccn3)n2)cc1,-2.8%

row,SMILES,activation
1,Cn1c(CO)cnc1SCc1ccccc1,5.8%
2,C/C(=N/NC(=O)c1ccc(NC(=O)c2ccc(F)cc2)cc1)c1ccccc1,-1.9%
3,COc1cc(C)c(C(C)C)cc1S(=O)(=O)n1ccnc1,9.7%
4,Cc1ccc(C2=CSC3=NS(=O)(=O)CCN23)cc1C,-4.4%
5,COC(=O)C(C)Oc1ccc2c(-c3cccc([N+](=O)[O-])c3)cc(=O)oc2c1 (stereo unspecified),0.1%
6,Cc1c(Nc2cc(N3CCCC(C)C3)c3nonc3c2[N+](=O)[O-])c(=O)n(-c2ccccc2)n1C (stereo unspecified),3.1%
7,CCOc1ccc(-c2nc(C)sc2CC(=O)O)cc1,14.3%
8,CN(C(=O)CC(NC(=O)c1ccccc1)(c1ccccc1)c1ccccc1)c1ccccc1,-4.3%
9,CCOC(=O)C1CSC(CC(=O)Nc2ccc(OCC)cc2)C(=O)N1 (stereo unspecified),4.7%
10,CC1(C)Cc2cccc(OCC(N)=O)c2O1,-3.7%
11,N#CCCn1cnc2ccccc21,2%
12,COC(=O)c1cccc(N(C(=O)c2ccco2)C(C(=O)NC2CCCC2)c2ccco2)c1 (stereo unspecified),6.5%
13,Cc1ccc(NC(=O)CN2CCc3ccccc3C2)cc1,-4.9%
14,CCc1ccc(C2C(C#N)=C(N)Oc3n[nH]c(CC(=O)OC)c32)cc1 (stereo unspecified),5.3%
15,CC1=NN(/C(=N\c2nnc(C)s2)Nc2ccccc2)[C@H](c2ccc(C)cc2)S1,-6.4%
16,Cc1noc(C)c1C(=O)N1CCOCC1,33%
17,CC(C)(C)NC(=O)Cn1c(SCC(=O)Nc2nccs2)nc2ccccc21,8%
18,COc1cc(/C=C(\C#N)c2nc3c(s2)CC(C)CC3)ccc1O (stereo unspecified),-3.9%
19,CC1=CC(=O)C=CC1(C)C(Cl)(Cl)Cl (stereo unspecified),3.7%
20,CC(Oc1ccc(-c2ccccc2)c(F)c1)c1ccn(S(=O)(=O)c2cccc3ccccc23)n1 (stereo unspecified),-6.9%
21,COC(=O)CSc1nc2c(c(C3CC=CCC3)c1C#N)CCC2 (stereo unspecified),-5.9%
22,CC(=O)NC1=NN(C(C)=O)C(C)(c2ccc(Cl)s2)S1 (stereo unspecified),5.6%
23,CCOC(=O)c1cnc(SCc2nc(N)nc(Nc3ccc(OC)cc3)n2)nc1N,0.5%
24,COC(=O)c1cccc(-n2[nH]nnc2=S)c1,-1.7%
